The results in this text go back to paper PMC5540273 (PLoS ONE, 2017).

Where two headings read alike, the source gives them in different places.

Holding throughout (settings): n = 1
The subject of assay [1] is ROCK1.
Assay [2] has as its system ROCK2.
Assay [3] relates to ROS1.
In assay [4] the test system is RPS6KA4(Kin.Dom.1-N-terminal).
The test system of assay [5] is RPS6KA4(Kin.Dom.2-C-terminal).
Assay [6] relates to RPS6KA5(Kin.Dom.1-N-terminal).
Assay [7] relates to RPS6KA5(Kin.Dom.2-C-terminal).
Assay [8] concerns T1, RSK1(Kin.Dom.1-N-terminal).
T1 construct: gene RPS6KA1

In assay [9] the test system is T2, RSK1(Kin.Dom.2-C-terminal).
T2 construct: gene RPS6KA1

Assay [10] relates to T3, RSK2(Kin.Dom.1-N-terminal).
T3 construct: gene RPS6KA3

Setting [11] is: concentration: 1 μM, replicates: in singlicate.
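Also: KINOMEscan kinase panel screen.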

On to `Cc1cc(N2Cc3ccccc3C2)nc(Nc2ccc(S(=O)(=O)N3CCOCC3)cc2)n1.Cl` [GSK1669917], for which the “%Inh” value came out at 0% in assay [1] (setting [11]); 0% in assay [2] (setting [11]); 18% in [3] (setting [11]); 5% in assay [4] (setting [11]); 0% in [5] (setting [11]); 0% in [6] (setting [11]). In addition, the “%Inh” value in assay [7] (setting [11]) is 0%; in assay [8] (setting [11]), 0%; in assay [9] (setting [11]) it was 17%; in assay [10] (setting [11]), 0%.
`O=C(Nc1n[nH]c2nc(-c3nccs3)c(Br)cc12)C1CC1` [SB-742251]: the “%Inh” value in assay [1] (setting [11]) is 36%; in assay [2] (setting [11]) it was 24%; in [3] (setting [11]), 0%; in assay [4] (setting [11]) it was 0%; in assay [5] (setting [11]), 0%; in assay [6] (setting [11]) it was 0%. In addition, the “%Inh” value in assay [7] (setting [11]) turned out to be 11%; in [8] (setting [11]), 9%; in assay [9] (setting [11]), 0%; in [10] (setting [11]), 11%.
As to `COc1cc2ncnc(Nc3ccc4nc(-c5ccccc5)[nH]c4c3)c2cc1OC.Cl` [GW282450], the “%Inh” value in assay [1] (setting [11]) came out at 18%; in assay [2] (setting [11]), 30%; in assay [3] (setting [11]), 47%; in [4] (setting [11]) it was 6%; in [5] (setting [11]), 0%; in assay [6] (setting [11]), 11%. Also, the “%Inh” value in [7] (setting [11]) was 3%; in [8] (setting [11]), 0%; in assay [9] (setting [11]), 0%; in assay [10] (setting [11]), 0%.
For `COC(=O)c1c(-c2ccccc2)c2cc(C(=O)O)ccc2c(=O)n1Cc1ccccc1`, the “%Inh” value came to 10% in [1] (setting [11]); 0% in assay [2] (setting [11]); 0% in assay [3] (setting [11]); 0% in [4] (setting [11]); 6% in [5] (setting [11]); 11% in [6] (setting [11]). The “%Inh” value in assay [7] (setting [11]) is 0%; in assay [8] (setting [11]) it was 0%; in [9] (setting [11]), 18%; in assay [10] (setting [11]) it was 0%.
Consider `CN1C(=O)C(Nc2ccc(Cl)c(C(=O)O)c2)=C(c2ccc(Cl)cc2)C1=O` [SB-404290], for which the “%Inh” value was determined as 5% in [1] (setting [11]); 0% in assay [2] (setting [11]); 18% in assay [3] (setting [11]); 0% in [4] (setting [11]); 2% in assay [5] (setting [11]); 0% in assay [6] (setting [11]). For the same molecule, the “%Inh” value amounted to 0% in assay [7] (setting [11]), 0% in [8] (setting [11]), 12% in assay [9] (setting [11]) and 28% in assay [10] (setting [11]).
Regarding `COc1ccc(Nc2nccc(-c3cccc(NC(=O)c4cc5cc(F)ccc5[nH]4)c3)n2)cc1` [GSK1229782], the “%Inh” value in [1] (setting [11]) came out at 48%; in assay [2] (setting [11]), 35%; in assay [3] (setting [11]) it was 34%; in assay [4] (setting [11]), 21%; in [5] (setting [11]) it was 0%; in [6] (setting [11]), 6%. In addition, the “%Inh” value in assay [7] (setting [11]) came out at 14%; in [8] (setting [11]), 13%; in assay [9] (setting [11]), 5%; in assay [10] (setting [11]) it was 21%.
In the case of `O=C(Nc1ccc2c(c1)OCO2)NC1CCN(c2ccnc(Nc3ccc(F)cc3)n2)C1` (stereo not drawn) [GSK1379724], the “%Inh” value worked out at 6% in assay [1] (setting [11]); 3% in assay [2] (setting [11]); 0% in assay [3] (setting [11]); 0% in [4] (setting [11]); 0% in [5] (setting [11]); 11% in assay [6] (setting [11]). Also, the “%Inh” value in assay [7] (setting [11]) is recorded as 0%; in assay [8] (setting [11]) it was 11%; in [9] (setting [11]), 0%; in [10] (setting [11]), 12%.
As to `CN(C)CCN(C)C(=O)c1cc(-c2ccncc2)c(-c2ccc(Cl)c(O)c2)o1.Cl.Cl` [SB-710397], the “%Inh” value in [1] (setting [11]) was 26%; in assay [2] (setting [11]), 17%; in assay [3] (setting [11]) it was 0%; in assay [4] (setting [11]) it was 13%; in assay [5] (setting [11]), 0%; in assay [6] (setting [11]), 10%. The “%Inh” value in assay [7] (setting [11]) was found to be 2%; in assay [8] (setting [11]), 25%; in assay [9] (setting [11]), 25%; in assay [10] (setting [11]), 8%.
With `Cc1ccc(NC(=O)Nc2cccc(C(F)(F)F)c2)cc1` [GSK955403], the “%Inh” value in assay [1] (1 µM) came to 0%; in [2] (1 µM), 0%; in assay [3] (1 µM), 0%; in [4] (1 µM), 0%; in assay [5] (1 µM) it was 1%; in assay [6] (1 µM), 3%. For the same molecule, the “%Inh” value in assay [7] (1 µM) worked out at 6%; in assay [8] (1 µM) it was 1%; in [9] (1 µM) it was 6%; in assay [10] (1 µM) it was 0%.
In the case of `Cn1cncc1-c1ccc2ncnc(Nc3ccc(OCc4ccccc4)cc3)c2c1` [GW320571], the “%Inh” value in assay [1] (setting [11]) is on record as 3%; in assay [2] (setting [11]), 17%; in assay [3] (setting [11]) it was 9%; in assay [4] (setting [11]), 13%; in assay [5] (setting [11]), 0%; in [6] (setting [11]), 28%. Moreover, the “%Inh” value is recorded as 0% in [7] (setting [11]), 0% in assay [8] (setting [11]), 0% in assay [9] (setting [11]) and 18% in assay [10] (setting [11]).
With `Cn1ccc2ncnc(Oc3ccc(NC(=O)Nc4ccccc4)cc3)c21`, the “%Inh” value in assay [1] (setting [11]) is reported as 0%; in assay [2] (setting [11]) it was 24%; in assay [3] (setting [11]), 15%; in assay [4] (setting [11]), 21%; in assay [5] (setting [11]), 0%; in assay [6] (setting [11]), 0%. The “%Inh” value in assay [7] (setting [11]) is recorded as 2%; in [8] (setting [11]), 0%; in [9] (setting [11]), 0%; in assay [10] (setting [11]), 0%.
Take `CC1=C(C(=O)Nc2cc3cn[nH]c3cc2F)C(c2ccc(C(F)(F)F)cc2)CC(=O)N1` (stereo not drawn) [GSK429286]: the “%Inh” value is 99.1% in assay [1] (setting [11]); 98.2% in [2] (setting [11]); 0% in assay [3] (setting [11]); 16% in assay [4] (setting [11]); 0% in assay [5] (setting [11]); 0% in assay [6] (setting [11]). The “%Inh” value came out at 0% in assay [7] (setting [11]), 5% in assay [8] (setting [11]), 18% in assay [9] (setting [11]) and 19% in [10] (setting [11]).
Turning to `Cl.NC(=O)c1cccc(Nc2nccc(Nc3ccc(Oc4cccc(Cl)c4)c(Cl)c3)n2)c1` [GW659008], the “%Inh” value in [1] (setting [11]) was determined as 0%; in assay [2] (setting [11]), 0%; in [3] (setting [11]), 0%; in assay [4] (setting [11]), 0%; in assay [5] (setting [11]) it was 0%; in assay [6] (setting [11]), 5%. Moreover, the “%Inh” value in [7] (setting [11]) was found to be 11%; in assay [8] (setting [11]) it was 0%; in assay [9] (setting [11]) it was 0%; in [10] (setting [11]), 8%.
On to `O=S(=O)(c1ccc(-c2ccnc3[nH]ccc23)cc1)N1CCCC1` [GSK846226], for which the “%Inh” value in assay [1] (setting [11]) stood at 81%; in assay [2] (setting [11]), 82%; in assay [3] (setting [11]) it was 12%; in assay [4] (setting [11]) it was 5%; in assay [5] (setting [11]) it was 56%; in [6] (setting [11]), 8%. Moreover, the “%Inh” value in assay [7] (setting [11]) is 76%; in [8] (setting [11]) it was 8%; in [9] (setting [11]) it was 54%; in assay [10] (setting [11]) it was 18%.
As to `Cc1c(Cn2ccn3c(=O)cc(N4CCOCC4)nc23)cccc1C(F)(F)F` [GSK2289044], the “%Inh” value in assay [1] (setting [11]) is 0%; in assay [2] (setting [11]), 0%; in [3] (setting [11]) it was 8%; in assay [4] (setting [11]) it was 0%; in [5] (setting [11]), 0%; in assay [6] (setting [11]), 6%. For the same molecule, the “%Inh” value in assay [7] (setting [11]) worked out at 11%; in assay [8] (setting [11]), 0%; in assay [9] (setting [11]) it was 0%; in assay [10] (setting [11]), 0%.
Take `NC(=O)c1nnc2ccccc2c1N`: the “%Inh” value in assay [1] (setting [11]) is 0%; in [2] (setting [11]), 7%; in assay [3] (setting [11]), 0%; in assay [4] (setting [11]), 21%; in assay [5] (setting [11]), 30%; in assay [6] (setting [11]) it was 6%. Further, the “%Inh” value in [7] (setting [11]) stood at 21%; in [8] (setting [11]), 31%; in [9] (setting [11]) it was 0%; in assay [10] (setting [11]) it was 33%.
In the case of `CC(C)(C)c1ccc(C(=O)Nc2cn3cc(-c4cccnc4)ccc3n2)cc1`, the “%Inh” value turned out to be 0% in assay [1] (setting [11]); 7% in assay [2] (setting [11]); 0% in [3] (setting [11]); 15% in [4] (setting [11]); 0% in assay [5] (setting [11]); 0% in assay [6] (setting [11]). Further, the “%Inh” value in [7] (setting [11]) was found to be 6%; in assay [8] (setting [11]) it was 19%; in [9] (setting [11]), 42%; in assay [10] (setting [11]), 17%.
For `COc1cc2nccc(Nc3ccc(NC(=O)c4ccc(C)cc4)c(O)c3)c2cc1OC.Cl` [GW440132], the “%Inh” value was 0% in assay [1] (setting [11]); 4% in assay [2] (setting [11]); 47% in [3] (setting [11]); 11% in assay [4] (setting [11]); 0% in [5] (setting [11]); 18% in assay [6] (setting [11]). The “%Inh” value in assay [7] (setting [11]) was determined as 0%; in assay [8] (setting [11]), 9%; in [9] (setting [11]) it was 0%; in [10] (setting [11]) it was 7%.
